Reference: the supplement of paper PMC6555819

These sequences were tested on VDR:RXRa (NR concentration 270 nM, RXRa partner concentration 90 nM) (assay: PBM binding z-score (relative to random genomic background probes); higher = stronger binding; sequences stand for … in GC…GCGATTGACAGCGTAGAATGAAGG).
Method: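 Protein-binding microarray (Agilent 4x180K custom design, double-stranded 60-nt probes: 5' GC cap, 34-nt variable region, 24-nt constant primer region; full probe sequence given). Purified or IVT nuclear receptor:RXRα heterodimers (3:1 NR:RXRα, mostly 270:90 nM) or homodimers were incubated for 1 h in PBS with 2% milk and no ligand, then detected with Alexa488 antibodies. Fluorescence from o1-orientation probes (~5 replicates averaged) was converted to z-scores against 500 random hg19 background probes. Variable regions are seed direct-repeat (DR0–DR5) sites, all their single-nucleotide variants and half-site ablations.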

Sequence | PBM binding z-score
CCTTACGGGTCAAGGGTATAGCACGGGTGGTACG | 3.22
GCTAGTTCGTCAGTAAAAGGTCACACACCGGTCG | 4.28
ACGGACAGGTGATGAAGGTAACTCAGGCTATCAT | 0.367
CTCGAAAGGTCGTGCTCAGGTGATTATACCAAAC | 3.58
ATCTCTAGGTAACCAATTTCAGTGAATGCCGAAC | 0.336
CGAACTAGGTCAAGGAGAGTGAATCTCCGCACGC | 1.33
GATACAGGGTCAGCTAGAGGCCAGAGTATGGAAA | 3.33
CAAACTAGATCACAGAGGTCAAAGTCCGTGCGTA | 5.7
TCTTGTAGAACAACAGGAGGTTAAGAAAGATCGA | 0.492
TCTTGTAGATCAACAGGAGGGTAAGAAAGATCGA | 0.029
TCTGCTAGGTCAGTCGGTCAGCTAACGAGCTGCC | 0.139
TAGACTAGGTCATTCAGGGGCCAGTATAGAAAGC | 2.48
GCTCGGAGGAGAAGGTCAGAGCTTTGTCCGTAGA | 0.324
AGTCAAAGTTCATCGAGGTAACGTAAGATATGCT | 6.17
TTACCAAGGTGAGCTGAGGTCGATGATCCAACTC | 2.51
TCTGCTAGGTCAGTTAGTCAGCTAACGAGCTGCC | -0.204
CAAACTCGGTCAAGAGGTCAAAGTCCGCTTCCCG | 5.41
GCGACTGGGGCATCAGCTGGTTACCATAACTTAA | -0.49
TATACAGAGTCAAAGGCCAGAGTACGAATGTCGA | 0.241
CGAACTTGGTCAGAACAGGACAGTGAAGGATGAT | -0.145

Sequence | PBM binding z-score
TAGCCTAGGTCATGGGCTAGTATACCACGCGAAC | 1.72
ATCTCTAGGTAACAAGTTCCGTGAAAGAGAGGAC | 0.0818
TCTTGTAGATCAAGCAGGTTACGAAAGCCTGAGT | 0.633
ATCTCTAGGTAAGACTCAGTTAAGTGAAGAACGC | 0.511
GCTGCTAGGGCAACTGATGGTCAGCTAAAGCTCG | -0.881
ACTAGTTGGTCAGCTCAGGTCACACACAATTCGG | 2.23
AGAACGAGGGCAATGAGTTGGTAGCACGGGTGGC | 4.09
GATACAGGGTCAGCTAGAGACCAGAGTATGGAAA | 2.23
TCAGACAGGTGAAGGTTACTCAGGTACGCAGTCG | 1.69
CTCGAAAGGTCGGTTGAGGGGAGTATACGGATAA | 1.24
TAGCCTAGGTAATGGGCCAGTATACCACGCGAAC | -0.466
CCTAGCAGGCCAATCTGGGTCACTCAGGGCTTGA | 0.721
TCGAGTAGGTTACCAATGGCGCATTCAGCTTTCT | 0.111
TCTTGTAGATCAGCAGGTTAAGACAGCTGGCCAA | 0.176
ACAATTAGTTGACTTAGGGCAACCGATACGACGC | 0.376
CTCGAAAGGTCGTGCTCAGGTGAATATACCAAAC | 3.77
GCGACCGGGGCATCAGCAGGTTACCATAACTTAA | 0.435
CGTCCAGGGTCAAGGTCAGTGAAAGAGACTCGAA | 4.79
CCTTACGCGTCACTCCAGGTTATAGCATCGGAGT | 0.361
AGTCAAAGTTCAGGACGAGGTGACGTAAAGCACG | 3.27
